# High-throughput results from PubChem BioAssay.
# In the library only some 12% were active in any assay of this set; here they are far more common.
# Sfp inh: blocks B. subtilis Sfp PPTase activity; Q9F4F7; Potency, µM, for inactives: largest response in the series, negative = inhibition, hits mostly inhibitors; Biochemical Sfp PPTase activity, qHTS; 310,000 tested, 3.5% active; AID 1490;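 note: the enzyme is Sfp with the accession as filed and its product quenches rhodamine fluorescence; 0% = enzyme reaction without inhibitor and -100% = no enzyme wells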
#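 After 15 min at room temperature with compound, 15 nM Sfp received 5 uM rhodamine-CoA plus 12.5 uM BHQ-2-ybbR (50 mM Hepes pH 7.6, 10 mM MgCl2). Rate came from the fluorescence difference over 30 min, ex 525/em 598 nm.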
# HP1b binding inh: blocks HP1-beta chromodomain binding to methylated histone tails | P83916 | AlphaScreen HP1-beta / biotin-H3K9me3 peptide binding | Potency, µM (doses to about 114 µM), for the others: at the top dose activity change, negative = inhibition, actives largely listed as inhibitors | 390,000 tested, 0.56% active; note: nearly all actives have a fitted effect of over 70% in size
#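 Compound inhibition of the preformed complex between 50 nM HP1-beta and 50 nM biotinylated H3K9me3 peptide was read by AlphaScreen. Buffer was PBS pH 7.4 with 0.01% Tween-20. Incubations ran 30 min at room temperature, with 10 ug/mL donor/acceptor beads.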
# JMJD2A Tudor inh: inhibitors of human JMJD2A Tudor domain; AlphaScreen JMJD2A-Tudor / H3K4me3 peptide binding; Potency, µM (series often up to 114 µM), inactives show top-dose activity change, negative = inhibition, usual class: inhibitors; O75164; AID 504339; 390,000 tested, 4.4% active; note: % is set by controls: 0 for no effect and ±100 for the full control effect; nearly all actives have a fitted effect of over 50% in size
# L3MBTL1 inh: inhibitors of human L3MBTL1; Q9Y468; AlphaScreen L3MBTL1–H3K9me1 peptide binding; Potency, µM (doses to about 57.1 µM), without a hit: top-dose activity, negative = inhibition, hits mostly inhibitors; 230,000 tested, 0.66% active; AID 485360; note: % is set by controls: 0 for no effect and ±100 for the full control effect; nearly all actives have a fitted effect of over 60% in size
#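 L3MBTL1 50 nM + b-AHA-H3(1-15)K9me1 75 nM, 30 min RT; compound added, 30 min RT; streptavidin donor/Ni-chelate acceptor beads 10 ug/mL each final, 30 min RT dark; AlphaScreen read.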
# BAZ2B block: blocks human BAZ2B | Q9UIF8 | AlphaScreen BAZ2B-H3K14Ac peptide displacement | Potency, µM (top dose mostly 114 µM), inactives show at the highest dose activity change, negative = inhibition, most hits filed as inhibitors | 360,000 tested, 4.4% active; note: % is set by controls: 0 for no effect and ±100 for the full control effect; nearly all actives have a fitted effect of over 60% in size
# Target sequence (Q9UIF8 whole entry, looked up): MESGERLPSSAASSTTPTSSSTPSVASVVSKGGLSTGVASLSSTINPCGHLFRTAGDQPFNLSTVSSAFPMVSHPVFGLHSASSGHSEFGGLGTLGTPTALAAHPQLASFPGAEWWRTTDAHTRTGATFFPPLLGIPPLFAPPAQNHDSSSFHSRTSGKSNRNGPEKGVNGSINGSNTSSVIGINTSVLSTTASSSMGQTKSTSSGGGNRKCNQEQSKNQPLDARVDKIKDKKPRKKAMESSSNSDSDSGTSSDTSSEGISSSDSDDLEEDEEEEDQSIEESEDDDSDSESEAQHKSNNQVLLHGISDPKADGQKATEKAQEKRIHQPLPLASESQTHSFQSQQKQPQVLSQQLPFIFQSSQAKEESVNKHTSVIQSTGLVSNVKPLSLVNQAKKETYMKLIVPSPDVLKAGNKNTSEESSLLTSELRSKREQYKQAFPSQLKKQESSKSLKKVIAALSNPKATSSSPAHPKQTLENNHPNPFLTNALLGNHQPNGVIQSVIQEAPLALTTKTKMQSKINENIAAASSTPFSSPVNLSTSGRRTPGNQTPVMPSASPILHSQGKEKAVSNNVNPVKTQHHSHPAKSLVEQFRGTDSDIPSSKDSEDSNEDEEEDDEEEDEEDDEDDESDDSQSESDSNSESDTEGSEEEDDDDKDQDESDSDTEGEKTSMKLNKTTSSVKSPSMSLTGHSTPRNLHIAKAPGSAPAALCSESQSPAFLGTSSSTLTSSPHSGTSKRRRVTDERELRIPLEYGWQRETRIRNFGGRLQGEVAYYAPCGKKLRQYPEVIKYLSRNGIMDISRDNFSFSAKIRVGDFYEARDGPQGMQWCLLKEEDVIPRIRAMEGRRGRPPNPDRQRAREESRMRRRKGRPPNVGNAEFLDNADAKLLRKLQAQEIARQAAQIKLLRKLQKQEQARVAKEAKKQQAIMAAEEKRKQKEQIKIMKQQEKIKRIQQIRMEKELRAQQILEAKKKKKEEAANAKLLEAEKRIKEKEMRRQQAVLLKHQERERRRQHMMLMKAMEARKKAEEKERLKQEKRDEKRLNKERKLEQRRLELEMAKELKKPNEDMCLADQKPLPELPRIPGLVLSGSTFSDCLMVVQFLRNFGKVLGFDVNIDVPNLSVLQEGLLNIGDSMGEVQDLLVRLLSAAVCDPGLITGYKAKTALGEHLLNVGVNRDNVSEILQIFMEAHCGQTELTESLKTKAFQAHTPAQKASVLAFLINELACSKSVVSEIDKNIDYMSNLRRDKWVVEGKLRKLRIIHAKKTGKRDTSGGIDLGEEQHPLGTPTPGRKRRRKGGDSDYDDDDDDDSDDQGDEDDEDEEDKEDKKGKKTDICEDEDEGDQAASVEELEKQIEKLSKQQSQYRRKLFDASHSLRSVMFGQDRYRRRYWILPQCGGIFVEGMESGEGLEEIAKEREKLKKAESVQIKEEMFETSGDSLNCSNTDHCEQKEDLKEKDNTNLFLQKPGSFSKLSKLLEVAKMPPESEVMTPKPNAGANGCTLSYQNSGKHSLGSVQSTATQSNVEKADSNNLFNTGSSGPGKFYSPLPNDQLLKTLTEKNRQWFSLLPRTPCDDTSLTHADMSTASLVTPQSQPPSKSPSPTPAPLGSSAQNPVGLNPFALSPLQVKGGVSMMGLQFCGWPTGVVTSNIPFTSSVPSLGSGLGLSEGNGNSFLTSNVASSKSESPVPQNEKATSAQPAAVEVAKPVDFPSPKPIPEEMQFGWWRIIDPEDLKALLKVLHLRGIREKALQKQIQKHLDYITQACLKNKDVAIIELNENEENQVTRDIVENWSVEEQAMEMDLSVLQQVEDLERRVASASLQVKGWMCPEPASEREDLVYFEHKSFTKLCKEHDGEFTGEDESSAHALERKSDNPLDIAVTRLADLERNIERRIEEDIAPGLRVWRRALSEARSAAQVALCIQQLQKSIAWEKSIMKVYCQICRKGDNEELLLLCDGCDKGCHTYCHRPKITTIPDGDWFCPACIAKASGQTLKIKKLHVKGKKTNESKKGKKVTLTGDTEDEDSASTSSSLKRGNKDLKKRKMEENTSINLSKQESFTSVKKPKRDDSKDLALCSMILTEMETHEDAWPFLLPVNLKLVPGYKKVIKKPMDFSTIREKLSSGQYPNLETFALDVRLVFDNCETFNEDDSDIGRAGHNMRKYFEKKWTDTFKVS
#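 AlphaScreen displacement: compounds (up to 110uM) incubated 30 min at room temperature with a preformed 50 nM BAZ2B/50 nM biotinylated H3K14Ac peptide complex in PBS pH 7.4 with Tween-20. Donor and acceptor beads at 10 ug/mL final added, 20 min light-protected before reading.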
# G9a inh: blocks human histone lysine methyltransferase G9a; Q96KQ7; G9a H3K9 monomethylation, AlphaScreen, 2 h; Potency, µM (highest dose often 102 µM), for inactives: top-dose activity, negative = inhibition, actives largely listed as inhibitors; 350,000 tested, 8.8% active; AID 504332; note: % is set by controls: 0 for no effect and ±100 for the full control effect; nearly all actives have a fitted effect of over 75% in size
#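 Compounds were preincubated with 20 nM G9a for 15 min, after which biotinylated H3K9 peptide (500 nM) and SAM (20 uM) started a 2 h room-temperature reaction. Monomethylated product was quantified by antibody-based AlphaScreen chemiluminescence.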
# * = called active by the depositor; ? = inconclusive; · = no result given; ! = not confirmed by another sample; [ ] = another dose, or the depositor's remark. Calls come from the whole dose curve; as a rule, active = well fitted curve in the direction sought with a large enough effect; inconclusive = small, poorly fitted or top-dose-only effect, or another doubt; inactive = no such curve, though single readings can be large; an effect the other way counts as inactive or inconclusive. Potency is the fitted concentration of half-maximal effect.
SMILES,Sfp inh,HP1b binding inh,JMJD2A Tudor inh,L3MBTL1 inh,BAZ2B block,G9a inh
COc1ccc(N2CCN(C(=O)CCc3ccccc3)CC2)cc1,7%,23%,-14%,·,-22%,32µM*
Cc1cc(C)c2oc(C(=O)Nc3c(C)n(C)n(-c4ccccc4)c3=O)cc(=O)c2c1,·,48%,2%,·,0%,0%[59 µM]
CN(C)S(=O)(=O)c1ccc2c(c1)N(CC(=O)NCc1cccc(Br)c1)C(=O)CS2,·,29%,-8%,·,-7%,-3%[59 µM]
CN(C)S(=O)(=O)N(Cc1ccc(Br)cc1)c1ccccc1,-4%,116%,58%,34%,115%,23%[12.7 µM]
O=C(O)CCN1C(=O)S/C(=C\c2cccnc2)C1=O,11%,32%,-11%,1%,?,71µM*
C=CCn1c(O)c(C=Nc2ccccc2)sc1=S,-2%,35%,-12%,2%,-18%,50µM*
Cc1cc2ccccn2c1C(=O)c1ccc(NN)c([N+](=O)[O-])c1,-28%,32µM*,40µM*,-29%,18µM*,10µM*
Cc1ccc(OCCn2c(=S)[nH]c3c(N)ncnc32)cc1,-57%,?,5µM*,-10%,-26%,3.5µM*
Oc1ccc(-c2sc(Nc3ccccc3)n[n+]2-c2ccc(F)cc2)cc1,20%,11%,-9%,7%,?,35µM*
C=CCN=C1S/C(=C\N(C)C)C(=O)N1S(=O)(=O)c1ccc(C)cc1,·,47%,-7%,46%,·,·
COc1ccccc1NS(=O)(=O)c1cc(NC(=O)C(C)(C)C)ccc1N1CCOCC1,·,22%,-6%,-8%,4%,7%[0.501 µM]
COc1ccc(Br)cc1/C=N/NC(=O)c1cc(Br)ccc1O,5%,·,·,·,56µM*,40µM*
COC(=O)C1=C(C)N(c2ccccc2)C(=S)NC1c1ccccc1C(F)(F)F (stereo unspecified),12%,18%,?,?,?,50µM*
Cc1ccc(COc2ccc(CNCCCN3CCCCCC3=O)cc2)cc1,-21%,32µM*,1.3µM*,·,35µM*,14µM*
CN1CCc2c(sc3c2C(=O)NC(c2ccccc2)N3)C1 (stereo unspecified),56µM*,0%,-22%,-4%,-1%,40µM*
Cc1ccc(/C=N/Nc2nncn2N)cc1,40µM*,75%,-12%,·,-6%,5%[2.33 µM]
Cc1c(-c2cc(Br)ccc2O)nc2cc3c(cc2c1C)OCO3,8%,25%,-33%,·,-20%,45µM*
CCCCNC(=O)c1ccc2nc(-c3ccco3)c(-c3ccco3)nc2c1,32µM*,?,25µM*,32µM*,50µM*,7.9µM*
COc1ccc(N=C2O/C(=C/c3sc(=S)n(CC4CCCO4)c3O)N=C2C#N)cc1 (stereo unspecified),2.8µM*,?,?,-20%,8.9µM*,11µM*
Cc1cc(C)c2[nH]c(=O)c(C(c3nnnn3C(C)(C)C)N3CCN(C(=O)c4ccco4)CC3)cc2c1 (stereo unspecified),18µM*,8%,-31%,5%,-11%,?
CCN(CC)C(=O)c1sc2c(c1C)c(=O)n(Cc1ccccc1)c(=O)n2CC(=O)Nc1ccc(OC)cc1,·,40%,-11%,·,-4%,2%[59 µM]
C/C(=N\NS(=O)(=O)c1ccc(Br)cc1)c1ccncc1,0%,22%,-11%,·,-2%,0%
Cc1ccsc1/C=N/N1CCN(C2c3ccccc3-c3ccccc32)CC1,7%,-31%,?,-7%,?,33%[0.501 µM]
CN(C)S(=O)(=O)Nc1cc(Cl)cc(Cl)c1,10%,-2%,40µM*,11%,-10%,-12%[59 µM]
COc1ccc(/C=C2\SC(=S)N(CCCC(=O)Nc3ccc(O)cc3)C2=O)cc1,12%,23%,-19%[11.4 µM],-29%,-31%,-52%
SMILES,Sfp inh,HP1b binding inh,JMJD2A Tudor inh,L3MBTL1 inh,BAZ2B block,G9a inh
CCOc1ccc(CC(=O)N2CCc3cc(OC)c(OC)cc3C2COc2ccc3c(C)cc(=O)oc3c2)cc1 (stereo unspecified),·,31%,-1%,·,7%,13%[59 µM]
CC(NC(=O)c1cccs1)c1n[nH]c(=S)n1C (stereo unspecified),11%,-11%,8.9µM*,6%,5%,?
O=C(COC(=O)/C=C/c1ccco1)NCc1ccccc1,6%,45%,-18%,-8%,-36%,?
CC1=NN(c2ccccc2)C(=O)C1(C)C,13%,16%,-5%,2%,3%,-1%[59 µM]
COc1cc(CN2CCN(Cc3ccc4cc(F)ccc4n3)CC2CCO)cc(OC)c1 (stereo unspecified),-15%,21%,-26%,-3%,-4%,-6%
COc1cc(OC)c(NC(c2nnc(-c3ccccc3)o2)c2ccc(F)cc2Cl)cc1Cl (stereo unspecified),·,-16%,?,·,?,11µM*
CS(=O)(=O)c1cccc(C(=O)Nc2nnc(C3=COCCO3)o2)c1,·,75%,3.2µM*,?,18µM*,-10%[0.501 µM]
COc1ccc(C2CC(O)(c3ccccc3)Oc3cc(OC)ccc32)cc1 (stereo unspecified),?,-3%,-32%,·,-34%,?
O=C(Nc1ccccc1)/C(=C/c1ccc([N+](=O)[O-])cc1)NC(=O)c1ccco1,-3%,19%,1%,·,-23%,18µM*
Cc1c(SCCO)c(=O)[nH]c2cc3c(cc12)OCO3,12%,27%,-6%,·,-1%,50µM*
C#CCOCCOCCOCCNc1nc(N2CCN(C(=O)[C@H](CCC(=O)O)n3cc(C(N)CO)nn3)CC2)nc(N2CCN(C(=O)[C@H](Cc3ccc(O)cc3)n3cc(C(N)CC(C)C)nn3)CC2)n1 (stereo partly specified),4%,·,·,-25%,32µM*,?
Cc1ccc(C)c(CN2C(=O)c3ccccc3S(=O)(=O)c3ccc(C(=O)NCCC4=CCCCC4)cc32)c1,·,15%,-26%,·,-14%,0%[59 µM]
O=C(c1ccco1)N(Cc1cccs1)c1ccc(F)cc1,·,38%,-2%,·,-3%,-4%[59 µM]
COc1ccc([C@H]2c3cc(OC)c(OC)cc3C[C@@H](C)[C@@H]2C)cc1OC,16%,·,·,·,·,·
c1ccc(CNc2ncnc3c2ncn3Cc2ccccc2)cc1,·,30%,-17%,·,·,·
COc1ccc(NC(=O)C2CCN(S(=O)(=O)c3cccc4cccnc34)CC2)cc1,19%,47%,-30%,30%,-15%,?
O=C1C=CC(=O)N1c1ccc2ccccc2c1,·,?,18µM*,·,·,·
CCCCNC(=O)CSc1nc(O)c(Cc2ccc(OC)cc2)c(=O)[nH]1,19%,17%,0%,·,-19%,8%
O=C(CN1CCN(S(=O)(=O)c2cccc(F)c2)CC1)Nc1ccnn1C1CCCC1,·,66%,-19%,10%,7%,-10%[2.33 µM]
CCOc1ccc(NC(=O)c2ccc(N3CC4CC(C3)c3cccc(=O)n3C4)c(N)c2)cc1 (stereo unspecified),5%,6%,-11%,·,-29%,?
CC(=O)OC[C@@H]1O[C@@H](O/N=C2/C[C@@H](O)[C@@H](O)[C@@H]3[C@@H]4C(=O)N([C@@H](C)c5ccccc5)C(=O)[C@H]4CC[C@@H]23)[C@H](OC(C)=O)[C@H](OC(C)=O)[C@@H]1OC(C)=O,10%,·,·,·,·,·
CCOC(=O)c1cc(S(=O)(=O)Nc2ccccc2OCC)[nH]n1,·,-1%[57 µM],50µM*,·,50µM*,8.9µM*
